In the supplement of paper PMC6555819:

Key:
Test in all cases: PBM binding z-score (relative to random genomic background probes); higher = stronger binding; sequences stand for … in GC…GCGATTGACAGCGTAGAATGAAGG
[1] = system: FXR:RXRa (NR concentration 270 nM, RXRa partner concentration 90 nM)
Outline: (§1)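 Ligand-free nuclear receptor dimers were bound for 1 h to custom Agilent 4×180K protein-binding microarrays. Detection used antibodies against each partner (one per run). Binding z-scores rest on regression-normalized fluorescence, with random background probes as the reference.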

[2] = system: LXRa:RXRa (NR concentration 270 nM, RXRa partner concentration 90 nM)
Outline: as §1

[3] = system: LXRa homodimer (NR concentration 270 nM)
Outline: as §1

[4] = system: LXRb:RXRa (NR concentration 270 nM, RXRa partner concentration 90 nM)
Outline: as §1

[5] = system: LXRb homodimer (NR concentration 270 nM)
Outline: as §1

[6] = system: PPARa:RXRa (NR concentration 270 nM, RXRa partner concentration 90 nM)
Outline: as §1

[7] = system: PPARg:RXRa (NR concentration 180 nM, RXRa partner concentration 90 nM)
Outline: as §1

[8] = system: PPARg:RXRa 270nM:90nM, anti-RXR (NR concentration 270 nM, RXRa partner concentration 90 nM)
Outline: as §1

[9] = system: PPARg:RXRa 30nM:10nM, anti-RXR (NR concentration 30 nM, RXRa partner concentration 10 nM)
Outline: as §1

[10] = system: PPARg:RXRa 90nM:30nM, anti-RXR (NR concentration 90 nM, RXRa partner concentration 30 nM)
Outline: as §1

[11] = system: PPARg:RXRa DBDmut IVT, anti-RXR (DBD mutation: RXRa K156A/R161A, NR concentration 270 nM, RXRa partner concentration 90 nM)
Outline: as §1

[12] = system: PPARg:RXRa IVT, anti-PPARg (NR concentration 270 nM, RXRa partner concentration 90 nM)
Outline: as §1

[13] = system: PPARg DBDmut:RXRa IVT, anti-PPARg (DBD mutation: PPARg1 K132A/R137A, NR concentration 270 nM, RXRa partner concentration 90 nM)
Outline: as §1

[14] = system: PPARg DBDmut IVT, anti-PPARg (DBD mutation: PPARg1 K132A/R137A, NR concentration 270 nM)
Outline: as §1

[15] = system: PPARg homodimer (NR concentration 180 nM)
Outline: as §1

[16] = system: PXR:RXRa (NR concentration 270 nM, RXRa partner concentration 90 nM)
Outline: as §1

[17] = system: PXR homodimer (NR concentration 270 nM)
Outline: as §1

[18] = system: RARa:RXR (NR concentration 270 nM, RXRa partner concentration 90 nM)
Outline: as §1

[19] = system: RARa homodimer (NR concentration 270 nM)
Outline: as §1

[20] = system: RARb:RXRa (NR concentration 270 nM, RXRa partner concentration 90 nM)
Outline: as §1

Sequence | PBM binding z-score [1] | PBM binding z-score [2] | PBM binding z-score [3] | PBM binding z-score [4] | PBM binding z-score [5] | PBM binding z-score [6] | PBM binding z-score [7] | PBM binding z-score [8] | PBM binding z-score [9] | PBM binding z-score [10] | PBM binding z-score [11] | PBM binding z-score [12] | PBM binding z-score [13] | PBM binding z-score [14] | PBM binding z-score [15] | PBM binding z-score [16] | PBM binding z-score [17] | PBM binding z-score [18] | PBM binding z-score [19] | PBM binding z-score [20]
CGTCAAAGTTCAACTAAGGTGACGTAAAGCACGC | 7.03 | 6.44 | 4.17 | 4.04 | 2.05 | 5.05 | 5.01 | 5.86 | 2.52 | 4.48 | 0.538 | 2.53 | -0.0247 | 0.457 | 4.07 | 5.89 | 4.65 | 4.4 | 1.76 | 5.17
CCGACAGGGGCAGAAAGGTTACCATACCATCCGG | 0.56 | 0.716 | -0.132 | 1.04 | -0.954 | 1.95 | 1.47 | 1.96 | 0.381 | 1.32 | -0.112 | 0.0354 | -1.22 | -0.752 | 1.16 | 1.25 | 0.36 | 1.92 | 0.385 | 1.95
TAACCTAGGTCAGATCGGGCCAGTATACGCTATA | 2.84 | 2.52 | 0.693 | 1.64 | 0.561 | 2.29 | 1.87 | 2.06 | 0.906 | 1.62 | 1.82 | 3.4 | 0.884 | -0.00517 | 1.09 | 1.54 | -0.137 | 1.38 | -0.0765 | 3.32
ACTACAGGGTCACTAGGCCAGAGTAGGTACGAAT | 6.17 | 3.51 | -0.237 | 3.18 | 0.0917 | 5.65 | 7.54 | 5.96 | 2.62 | 5.05 | 3.3 | 5.46 | 1.45 | 0.752 | 2.24 | 2.67 | 0.0574 | 3.53 | 0.377 | 4.19
ATCTCTAGGTAATAAGTTCAGTGAAAGAGAGGAC | 0.945 | 1.09 | 0.832 | 0.701 | 1.15 | 1.51 | 1.69 | 2.39 | 1.36 | 2.07 | 2.07 | 2.06 | 1.58 | 1.43 | 1.52 | 1.7 | 2.13 | 0.943 | 1.54 | 1.83
GCTTACGGGTCAAAGGATATAGCATGAATAGAAT | 5.93 | 3.75 | -0.261 | 3.44 | 0.261 | 5.37 | 5.87 | 5.9 | 3.29 | 5.26 | 4.24 | 4.01 | 1.25 | 1.03 | 1.09 | 3.09 | -0.166 | 3.94 | 0.713 | 3.54
TCATATAGGTTAACAGGTGAAAGTCCGTAAGTTA | 1.57 | 1.72 | 0.586 | 1.72 | 0.145 | 3.68 | 5.44 | 5.12 | 4.64 | 4.91 | 5.79 | 5.64 | 2.16 | 1.92 | 1.58 | 1.46 | 0.372 | 1.93 | 1.1 | 2.08
CAGCCTAGGTCAGGGCTAGTATAGGAGGAACGTT | 1.42 | 0.697 | -0.359 | 0.186 | -1.36 | 1.99 | 0.77 | 0.899 | -0.0707 | 0.264 | 1.32 | 1.55 | -1.23 | -0.952 | 0.47 | 0.176 | -0.363 | 1.08 | -0.159 | 3.41
CGCACTAGGTCAGAACAGGACAGTGAAGGATGAT | 1.58 | 1.02 | -0.057 | 0.629 | -0.258 | 2.67 | 4.7 | 4.2 | 1.63 | 3.24 | 7.11 | 7.1 | 0.649 | 0.931 | 1.4 | 1.07 | 0.443 | 1.39 | 0.474 | 3.02
TCGAGTAGGTTAGGGGGATTCAGAATGGCGTCGA | 0.594 | 0.704 | 0.047 | 2.05 | 5.63 | 1.63 | 1.42 | 3.21 | 2.01 | 2.69 | 2.93 | 3.21 | 2.69 | 5.71 | 1.41 | 1.2 | 0.466 | 0.482 | 0.665 | 1.19
GGTAGTTGGTCAGTAAAAGGTCACACACCGGTCG | 3.14 | 4.29 | 4.91 | 4.07 | 1.47 | 4.34 | 2.7 | 4.44 | 2.46 | 3.81 | 0.823 | 3.16 | 0.932 | 0.24 | 4.48 | 4.95 | 1.37 | 5.68 | 3 | 4.28
ACTCGGACGACAAAGGTCAGAGCTACGCCAGTGA | 3.61 | 4.04 | 1.27 | 3.23 | 0.325 | 4.37 | 4.45 | 5.09 | 2.65 | 4.51 | 0.324 | 2.18 | 0.163 | -0.0873 | 2.37 | 3.4 | -0.377 | 4.48 | 0.552 | 4.17
GCAGACAGGTGAAACGCAGGTAACTTAGGGTGGC | 0.0644 | -0.18 | -0.522 | -0.226 | -1.05 | 0.666 | 0.771 | 0.226 | -0.508 | -0.022 | 1.09 | 0.626 | -0.0838 | -0.922 | -0.576 | -0.333 | -0.519 | 0.279 | -0.246 | 0.798
CAGACTAGGTCACGAAAGGTCAAAGTCGAATGAC | 7.54 | 8.31 | 7.86 | 7.34 | 2.45 | 6.6 | 9.66 | 7.89 | 5.88 | 7.73 | 7.63 | 8.03 | 2.48 | 2.21 | 6.4 | 6.89 | 2.84 | 7.62 | 4.19 | 5.6
